The source of these data is PubChem BioAssay (NCI).

SMILES strings stand for the structures. This is part of a sample that, as a whole, favours compounds with a hit. Of some 83,000 tested, about 20% had one in any assay.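 Interpretation: 100, growth as untreated; towards 0, rising growth inhibition; 0, no net growth; 0 to -100, cell death. Compounds scoring below 10 were considered active.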 A number with no mark means an inactive call. Active and inactive are the calls of the source.

Holding throughout (test): NCI-60 one-dose screen, 48 h (100 = growth as untreated, 0 = no growth, -100 = all killed)
One experiment deals with K-562 leukemia. Particulars: 10 µM unless noted.
The subject of the next experiment is MALME-3M melanoma. Conditions: 10 µM unless noted.
The subject of another experiment is MDA-MB-231 breast. Conditions: 10 µM unless noted.
In the next experiment the test system is RXF 393 renal. Particulars: 10 µM unless noted.
The test system of another experiment is SF-268 CNS. Particulars: 10 µM unless noted.
The subject of a further experiment is SF-295 CNS. Conditions: 10 µM unless noted.
The next experiment concerns SF-539 CNS. Conditions: 10 µM unless noted.
A further experiment has as its system UACC-257 melanoma. Conditions: 10 µM unless noted.
The next experiment relates to M14 melanoma. Conditions: 10 µM unless noted.
The test system of a further experiment is HCT-15 colon. Conditions: 10 µM unless noted.
The test system of another experiment is HT29 colon. Conditions: 10 µM unless noted.
Another experiment deals with SNB-75 CNS. Conditions: 10 µM unless noted.
For a further experiment, the system named is SNB-19 CNS. Conditions: 10 µM unless noted.
The next experiment deals with U251 CNS. Particulars: 10 µM unless noted.
Another experiment concerns PC-3 prostate. Conditions: 10 µM unless noted.
For the next experiment, the system named is SK-MEL-5 melanoma. Conditions: 10 µM unless noted.
A further experiment relates to UACC-62 melanoma. Particulars: 10 µM unless noted.
The test system of a further experiment is LOX IMVI melanoma. Conditions: 10 µM unless noted.
The test system of a further experiment is SK-MEL-28 melanoma. Particulars: 10 µM.
The subject of a further experiment is SK-MEL-2 melanoma. Particulars: 10 µM unless noted.

Regarding `COc1nccc2cc3c(=O)n4c(cc5ccccc54)c(=O)n3c12`, the growth in the experiment on K-562 leukemia was 91.9%; in the experiment with MALME-3M melanoma it was 85.7%; in the experiment on MDA-MB-231 breast, 90.3%; with RXF 393 renal it was 112%; in the experiment on SF-268 CNS, 101%; in the experiment with SF-295 CNS, 106%. The growth was 104% in the experiment on SF-539 CNS; 114% with UACC-257 melanoma; 97.2% with M14 melanoma; 91.4% with HCT-15 colon; 112% in the experiment with HT29 colon; 89.2% in the experiment with SNB-75 CNS. Further, the growth in the experiment with SNB-19 CNS is 108%; with U251 CNS, 101%; in the experiment on PC-3 prostate, 87.8%; in the experiment with SK-MEL-5 melanoma, 96.6%; with UACC-62 melanoma, 101%; with LOX IMVI melanoma, 97.1%. For the same compound, the results for the growth in the experiment on SK-MEL-28 melanoma and with SK-MEL-2 melanoma were 109% and 94.3%, respectively.
As for `COc1cc(/C=C2\CCC/C(=C\c3cc(CN4CCCCC4)c(O)c(OC)c3)C2=O)cc(CN2CCCCC2)c1O`, the growth in the experiment on K-562 leukemia was 38.8%; with MALME-3M melanoma, 90.3%; in the experiment on MDA-MB-231 breast, 69.3%; in the experiment on RXF 393 renal it was 61.7%; with SF-268 CNS, 73.5%; in the experiment on SF-295 CNS, 96.8%. The growth in the experiment on SF-539 CNS was 73%; with UACC-257 melanoma, 95.4%; in the experiment on M14 melanoma it was 99%; in the experiment on HCT-15 colon, 52.3%; in the experiment on HT29 colon it was 13.3%; in the experiment on SNB-75 CNS, 89.8%. Moreover, the growth was 80.7% in the experiment on SNB-19 CNS; 70.1% in the experiment on U251 CNS; 82.7% in the experiment with PC-3 prostate; 92.6% with SK-MEL-5 melanoma; 91.5% in the experiment with UACC-62 melanoma; 66.9% with LOX IMVI melanoma. The growth in the experiment with SK-MEL-28 melanoma was 93.6%; in the experiment with SK-MEL-2 melanoma, 101%.
For the compound `O=C(/C=C/c1ccccc1)c1ccc(Nc2nc(NCCO)nc(Nc3ccc(Cl)cc3)n2)cc1`, the growth with K-562 leukemia was 36.1%; in the experiment on MALME-3M melanoma, 98.7%; in the experiment on MDA-MB-231 breast, 71.4%; in the experiment on RXF 393 renal, 73.2%; in the experiment with SF-268 CNS it was 73.8%; in the experiment with SF-295 CNS it was 96.1%. Further, the growth with SF-539 CNS is 73%; with UACC-257 melanoma, 94.7%; in the experiment with M14 melanoma it was 99.9%; in the experiment with HCT-15 colon, 8.55% (active); in the experiment on HT29 colon, 30.2%; with SNB-75 CNS, 69.2%. Besides, the growth was 79.6% in the experiment on SNB-19 CNS; 23% with U251 CNS; 77.8% in the experiment with PC-3 prostate; 80.2% in the experiment on SK-MEL-5 melanoma; 78.7% in the experiment on UACC-62 melanoma; 30.6% in the experiment on LOX IMVI melanoma. The growth is 88.2% in the experiment on SK-MEL-28 melanoma and 95.4% in the experiment with SK-MEL-2 melanoma.
As for `O=C(Nc1ccc(Cl)cc1F)c1cc(F)ccc1O`, the growth in the experiment on K-562 leukemia was 5.39% (active); in the experiment on MALME-3M melanoma, -21.5% (active); in the experiment with MDA-MB-231 breast it was -18.1% (active); in the experiment on RXF 393 renal, 9.69% (active); in the experiment with SF-268 CNS it was 13.4%; in the experiment with SF-295 CNS it was -56.2% (active). The growth in the experiment on SF-539 CNS is 4.32% (active); with UACC-257 melanoma it was -17.3% (active); in the experiment with M14 melanoma, 2.92% (active); with HCT-15 colon, 3.11% (active); in the experiment on HT29 colon it was 10.3%; in the experiment on SNB-75 CNS it was -12.4% (active). Besides, the growth in the experiment with SNB-19 CNS is 22.8%; with U251 CNS, -4.4% (active); in the experiment with PC-3 prostate it was 3.1% (active); with SK-MEL-5 melanoma, -84.4% (active); in the experiment on UACC-62 melanoma, -7.35% (active); in the experiment on LOX IMVI melanoma, 9.69% (active). The growth with SK-MEL-28 melanoma was 7.52% (active); in the experiment with SK-MEL-2 melanoma, -29.8% (active).
Turning to `O=c1c(-c2nc3ccccc3[nH]2)cc2ccccc2n1Cc1cn(Cc2ccccc2Cl)nn1`, the growth in the experiment on K-562 leukemia is 30.7%; in the experiment with MALME-3M melanoma, 5.45% (active); in the experiment with MDA-MB-231 breast, -21% (active); with RXF 393 renal, 13.1%; with SF-268 CNS it was 45.2%; in the experiment with SF-295 CNS, 32.9%. Moreover, the growth in the experiment with SF-539 CNS is 4.13% (active); in the experiment on UACC-257 melanoma, 56.8%; with M14 melanoma, 38.4%; in the experiment on HCT-15 colon, 19.7%; in the experiment on HT29 colon, 0.454% (active); in the experiment on SNB-75 CNS, -41.2% (active). The growth in the experiment on SNB-19 CNS was 54.8%; in the experiment on U251 CNS it was 37.9%; in the experiment on PC-3 prostate it was 36.6%; in the experiment on SK-MEL-5 melanoma, 0.0348% (active); with UACC-62 melanoma, 22.1%; in the experiment with LOX IMVI melanoma, 12.8%. For the same compound, the growth is 1.94% (active) in the experiment on SK-MEL-28 melanoma and 94.1% in the experiment on SK-MEL-2 melanoma.
Regarding `COc1cc(C2C3=C(COC3=O)N(CCO)c3cc4c(cc32)OCCO4)cc(OC)c1O` (stereo not drawn), the growth in the experiment on K-562 leukemia was 12.5%; in the experiment with MALME-3M melanoma, 64.7%; with MDA-MB-231 breast, 27.7%; in the experiment with RXF 393 renal, -45.7% (active); in the experiment on SF-268 CNS, 46%; with SF-295 CNS, 2.74% (active). The growth was -31.2% (active) in the experiment on SF-539 CNS; 46.2% in the experiment on UACC-257 melanoma; -22.4% (active) with M14 melanoma; 49.4% with HCT-15 colon; 3.06% (active) in the experiment with HT29 colon; -17.9% (active) in the experiment on SNB-75 CNS. The growth in the experiment with SNB-19 CNS was 26.8%; with U251 CNS, 19.7%; in the experiment on PC-3 prostate it was 27.2%; in the experiment on SK-MEL-5 melanoma, 12.9%; in the experiment with UACC-62 melanoma, 33.5%; with LOX IMVI melanoma, 33%. Moreover, the growth in the experiment on SK-MEL-2 melanoma is 76.5%.
With `COc1ccc(/C=C2/SC(=O)N(CC(=O)N3CCN(c4cc5c(cc4F)c(=O)c(C(=O)O)cn5C4CC4)CC3)C2=O)cc1`, the growth with K-562 leukemia is 110%; in the experiment on MALME-3M melanoma it was 98.5%; with MDA-MB-231 breast, 103%; with RXF 393 renal, 117%; with SF-268 CNS, 101%; in the experiment on SF-295 CNS it was 101%. The growth was 91.1% in the experiment with SF-539 CNS; 91.9% in the experiment on UACC-257 melanoma; 103% with M14 melanoma; 109% in the experiment with HCT-15 colon; 99.2% with HT29 colon; 86.4% in the experiment with SNB-75 CNS. The growth in the experiment with SNB-19 CNS was 101%; in the experiment with U251 CNS it was 101%; in the experiment on PC-3 prostate, 104%; in the experiment on SK-MEL-5 melanoma, 101%; with UACC-62 melanoma, 97.3%; in the experiment on LOX IMVI melanoma, 93.9%. Further, the growth in the experiment on SK-MEL-28 melanoma is 107%; in the experiment with SK-MEL-2 melanoma, 108%.
For `COc1ccc(/C=C2\CCC/C(=C\c3ccc(OC)c(OC)c3)C2=O)cc1OC`, the growth in the experiment with K-562 leukemia was 10.6%; in the experiment on MALME-3M melanoma it was 42.3%; in the experiment with MDA-MB-231 breast it was 15%; in the experiment with RXF 393 renal it was -32.5% (active); in the experiment with SF-268 CNS, 30.5%; in the experiment with SF-295 CNS, 1.26% (active). The growth in the experiment on SF-539 CNS is 13.1%; in the experiment on UACC-257 melanoma, 14%; with M14 melanoma, -2.63% (active); in the experiment with HCT-15 colon it was -8.77% (active); in the experiment with HT29 colon it was 1.7% (active); in the experiment with SNB-75 CNS it was 0.689% (active). Also, the growth in the experiment with SNB-19 CNS was 37.8%; with U251 CNS, 12.3%; in the experiment with PC-3 prostate it was 40.8%; in the experiment with SK-MEL-5 melanoma it was 5.95% (active); in the experiment on UACC-62 melanoma, -2.18% (active); in the experiment with LOX IMVI melanoma, -35% (active). In addition, in the experiment with SK-MEL-2 melanoma, the growth was 86.4%.
